IDE exosite FP = exo-site inhibitors of human IDE, primary screen, biochemical, fluorescence anisotropy, probe displacement; hit rate 6.3% among 17,000; Insulin-degrading enzyme (Homo sapiens), P14735; AID 1259349, 2017; purified IDE, FL-6b probe fluorescence polarization; stronger effect = lower value; z-score at 20 µM;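 active means z-score of -3 or lower, meaning strong loss of probe binding signal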;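 further: His-tagged human IDE residues 42-1019 made in E. coli with 30 nM FL-6b probe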
Target sequence (P14735 42-1019 limits assumed): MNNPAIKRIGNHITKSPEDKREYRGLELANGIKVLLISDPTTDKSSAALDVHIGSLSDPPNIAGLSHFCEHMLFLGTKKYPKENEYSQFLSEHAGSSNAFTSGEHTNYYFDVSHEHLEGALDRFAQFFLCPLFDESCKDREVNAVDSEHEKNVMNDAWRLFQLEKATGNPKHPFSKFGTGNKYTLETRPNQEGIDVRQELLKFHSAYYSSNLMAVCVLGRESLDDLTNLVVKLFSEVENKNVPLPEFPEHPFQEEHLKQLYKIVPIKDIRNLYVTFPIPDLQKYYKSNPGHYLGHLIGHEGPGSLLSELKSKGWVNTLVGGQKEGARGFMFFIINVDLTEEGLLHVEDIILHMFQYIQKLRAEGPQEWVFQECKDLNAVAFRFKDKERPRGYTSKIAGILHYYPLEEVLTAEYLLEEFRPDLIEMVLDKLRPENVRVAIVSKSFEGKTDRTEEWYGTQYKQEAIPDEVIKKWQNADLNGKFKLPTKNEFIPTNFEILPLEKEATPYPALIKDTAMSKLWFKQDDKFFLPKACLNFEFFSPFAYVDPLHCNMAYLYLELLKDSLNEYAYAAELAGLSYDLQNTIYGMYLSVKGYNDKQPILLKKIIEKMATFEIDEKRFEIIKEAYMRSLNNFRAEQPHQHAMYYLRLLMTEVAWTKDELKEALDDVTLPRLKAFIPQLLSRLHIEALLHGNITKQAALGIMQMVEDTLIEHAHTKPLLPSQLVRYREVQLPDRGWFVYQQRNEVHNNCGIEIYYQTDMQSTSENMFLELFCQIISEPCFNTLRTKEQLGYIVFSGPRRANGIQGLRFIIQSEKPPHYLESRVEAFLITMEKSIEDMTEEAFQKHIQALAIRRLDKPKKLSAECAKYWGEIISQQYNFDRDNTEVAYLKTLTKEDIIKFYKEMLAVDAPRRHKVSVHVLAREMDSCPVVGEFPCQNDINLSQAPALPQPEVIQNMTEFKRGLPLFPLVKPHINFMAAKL
* hit, by the source's call; ! = not confirmed by another sample. Many of the other results were omitted from the sample, so hits are more common in it than they were.

SMILES	IDE exosite FP
CCS(=O)(=O)N1CC2(CN(C)[C@H](CO)c3c2c2ccc(OC)cc2n3C)C1	0.86
COc1ccccc1C#Cc1ccc([C@@H]2[C@H]3CN(C(=O)C4CCC4)CCCCN3[C@H]2CO)cc1	-6.8*
COCC(=O)N(C[C@H]1N[C@H](CO)[C@@H]1c1ccc(-c2ccccc2)cc1)C(C)C	1.2
CC(=O)N1CCCCN2[C@H](CO)[C@@H](c3ccc(-c4ccncc4)cc3)[C@@H]2C1	1.5
Cc1ccccc1-c1ccc([C@@H]2[C@H](CO)N3CCCCN(CC4CC4)C[C@@H]23)cc1	-9.6*
Cc1cccc(-c2ccc([C@H]3[C@@H](CO)N4C(=O)CN(C(=O)c5cnccn5)C[C@H]34)cc2)c1	-12*
N#C[C@@H]1[C@@H](c2ccccc2C2=CCCCC2)[C@@H](CO)N1C(=O)Cc1ccncc1	1.8
COCC#Cc1ccc([C@H]2[C@H](CO)N3CCCCN(S(=O)(=O)c4ccccc4F)C[C@@H]23)cc1	1.1
N#C[C@@H]1[C@H](c2ccc(C3=CCCCC3)cc2)[C@H](CO)N1C(=O)NC1CCCC1	2
COc1ccc(S(=O)(=O)N2CCCCN3[C@H](CO)[C@H](c4ccc(C5=CCCC5)cc4)[C@@H]3C2)cc1	2.3
COc1cccc(-c2ccc([C@@H]3[C@@H](CO)N4C(=O)CN(C(=O)c5cccnc5)C[C@H]34)cc2)c1	-1.3
Cc1ccccc1S(=O)(=O)N1[C@H](C#N)[C@@H](c2ccccc2-c2cccc(F)c2)[C@@H]1CO	-0.73
O=C(C1CCOCC1)N1CC2(C1)[C@@H](c1ccccc1)[C@@H](CO)N2Cc1ccccc1F	0.46
O=C(C[C@H]1C=C[C@H](NC(=O)Nc2ccc3c(c2)OCO3)[C@@H](CO)O1)NCCCN1CCOCC1	-0.18
CC(=O)N1[C@H](CO)[C@H](c2ccccc2)[C@H]1CNC(=O)c1ccncc1	3
O=C(c1ccccn1)N1CC(=O)N2[C@H](CO)[C@@H](c3ccc(C#Cc4ccccc4)cc3)[C@H]2C1	-9.4*
COc1cccc(C#Cc2ccc([C@@H]3[C@@H](CO)N(C(=O)C4CC4)[C@H]3C#N)cc2)c1	0.92
COc1cccc(C#Cc2ccc([C@H]3[C@H](C#N)N(C(=O)C4CC4)[C@H]3CO)cc2)c1	-1.9
O=C(c1cnccn1)N1CC(=O)N2[C@H](CO)[C@@H](c3ccc(C#CCC4CCCC4)cc3)[C@@H]2C1	2.1
Cc1ccc(-c2ccc([C@H]3[C@H]4CN(C(=O)NC(C)C)CC(=O)N4[C@H]3CO)cc2)cc1	-0.62
Cc1cccc(-c2ccc([C@H]3[C@H](CO)N4C(=O)CN(C(=O)c5cccnc5)C[C@@H]34)cc2)c1	-9.6*
Cc1ccc(CN2CC(=O)N3[C@@H](CO)[C@@H](c4ccc(Br)cc4)[C@@H]3C2)cc1	-1.8
COc1ccc2c3c(n(C)c2c1)[C@H](CO)N(Cc1cccc(Cl)c1)CC31CCN(C(=O)C2CC2)CC1	-1.6
COc1cccc(-c2ccc([C@@H]3[C@H](CO)N4C(=O)CN(C(=O)c5cccnc5)C[C@@H]34)cc2)c1	-1.6
C/C=C/c1ccc(C2[C@@H]3CN(C(=O)NC4CCCCC4)C[C@H]2N3)cc1 (stereo partly specified)	-0.36
SMILES	IDE exosite FP
O=C(c1ccccc1F)N1CC(=O)N2[C@@H](CO)[C@H](c3ccc(-c4cccnc4)cc3)[C@@H]2C1	-1.5
O=C(CC1CC1)N1CC(=O)N2[C@@H](CO)[C@@H](c3ccc(C#Cc4cccc(F)c4)cc3)[C@@H]2C1	-0.61
O=S(=O)(Cc1ccccc1)N1CCCCN2[C@H](CO)[C@@H](c3ccc(C#Cc4ccccc4)cc3)[C@H]2C1	5.1
COCC#Cc1ccc([C@@H]2[C@H](CO)N3C(=O)CN(C(=O)c4ccncc4)C[C@@H]23)cc1	0.99
OC[C@@H]1[C@@H](c2ccccc2)C2(CN(CCC(F)(F)F)C2)N1Cc1nccs1	0.23
COc1ccc(-c2ccc([C@H]3[C@@H](CO)N4CCCCN(C(=O)NC(C)C)C[C@H]34)cc2)cc1	-1.7
Cc1noc(C)c1NC(=O)N1C[C@H](O)COC[C@@H]2O[C@H](CC(=O)N[C@@H]3CCN(Cc4ccccc4)C3)CC[C@H]21	-0.083
CO[C@@H]1CN(C)C(=O)c2cc(NC(=O)c3cnccn3)ccc2OC[C@H](C)NC[C@@H]1C	-0.39
COCC(=O)N(C[C@@H]1N[C@@H](CO)[C@@H]1c1ccc(C2=CCCCC2)cc1)C(C)C	3.9
COc1cccc(-c2ccc([C@@H]3[C@H]4CN(Cc5cncnc5)CCCCN4[C@H]3CO)cc2)c1	-3.9*
O=C(c1ccc2c(c1)OCO2)N1CC(=O)N2[C@@H](CO)[C@@H](c3ccc(C#Cc4ccccc4)cc3)[C@@H]2C1	-5.2*
CN(C)C(=O)c1ccc(-c2ccc([C@@H]3[C@@H](CO)N4C(=O)CN(C(=O)C5CCCC5)C[C@@H]34)cc2)cc1	0.64
COCC#Cc1ccc([C@H]2[C@H]3CN(S(=O)(=O)c4ccccc4C)CCCCN3[C@H]2CO)cc1	5.4
CN1CCCCN2[C@H](CO)[C@@H](c3ccc(-c4ccccc4)cc3)[C@H]2C1	-0.23
Cc1nn(C)cc1NC(=O)C[C@H]1CC[C@H]2[C@H](COc3ccc(NC(=O)C4CCOCC4)cc3C(=O)N2C)O1	-0.8
COc1ccc(-c2ccc([C@H]3[C@@H](C#N)N(C(=O)NC(C)C)[C@@H]3CO)cc2)cc1	-1.3
COCCNC[C@H]1[C@@H](c2ccccc2)[C@@H](CO)N1c1nc(C)c(C)s1	-1.4
COCC(=O)Nc1ccc2c(c1)[C@H]1C[C@H](CC(=O)N3CCOCC3)O[C@@H](CO)[C@H]1O2	0.42
O=C(C1CCC1)N1CC(=O)N2[C@H](CO)[C@H](c3ccc(-c4ccccc4F)cc3)[C@@H]2C1	-3.2*
O=C(C1CCCCC1)N1CC2(C1)[C@H](c1ccccc1)[C@H](CO)N2CCC(F)(F)F	-1.2
Cc1ccccc1-c1ccc([C@@H]2[C@H](CO)N3CCCCN(S(C)(=O)=O)C[C@@H]23)cc1	-10*
COc1cccc(S(=O)(=O)N2[C@@H]3CNC[C@H]2C3c2ccc(-c3ccc(C(=O)N(C)C)cc3)cc2)c1 (stereo partly specified)	2.5
O=C(Cc1ccncc1)N1CC(=O)N2[C@H](CO)[C@H](c3ccc(Br)cc3)[C@@H]2C1	0.63
CS(=O)(=O)N1CC(=O)N2[C@H](CO)[C@H](c3ccc(C#Cc4ccccc4)cc3)[C@@H]2C1	-5.4*
CN(C)C(=O)[C@H]1[C@H](CO)[C@H]2Cn3c(ccc(/C=C/c4ccccc4)c3=O)[C@H]2N1C(=O)c1cccnc1	0.78
SMILES	IDE exosite FP
O=C(Nc1ccccc1)N1CCCCN2[C@@H](CO)[C@H](c3ccc(C4=CCCCC4)cc3)[C@@H]2C1	4.5
CCC(=O)N1CC(=O)N2[C@H](CO)[C@@H](c3ccc(-c4ccc(C#N)cc4)cc3)[C@@H]2C1	-0.89
CS(=O)(=O)N(CC1CCC1)C[C@@H]1N[C@@H](CO)[C@@H]1c1ccccc1	0.7
CCN1CC(=O)N2[C@H](CO)[C@H](c3ccc(-c4ccccc4F)cc3)[C@@H]2C1	-0.055
Cc1cccc(-c2ccc([C@@H]3[C@@H](CO)N4C(=O)CN(C(=O)NC5CCCCC5)C[C@@H]34)cc2)c1	-17*
Cc1ccccc1S(=O)(=O)N1CCCCN2[C@H](CO)[C@@H](c3ccc(-c4cncnc4)cc3)[C@H]2C1	3.3

Screens deposited in PubChem by Broad Institute.
